aSyn UTR act – Activators working through SNCA 5'UTR binding (MLPCN); alpha-synuclein 5'UTR reporter, activators screen; activity score, % (tested at 7.5 µM), hits read low; hit rate 7.1% among 300,000; in the data active means activity score below about -60%
Active calls of the source: *. A selection follows.

Results for C/C(=N\Nc1ccc(C)c(Cl)c1)c1cccnc1 ?
aSyn UTR act: -105*

What do the screens show for `CC1CCc2c(C(=O)NCc3ccccn3)csc2C1` (stereo not given)?
aSyn UTR act: -84*

How did Cc1ccc(NC(=O)Nc2ccc(Cl)c(Cl)c2)nc1 do in these assays?
aSyn UTR act: -90*

How did CCN(CC)C(=S)SCC(=O)c1ccccc1 do in these assays?
aSyn UTR act: -165*

What do the screens show for `COc1ccc(OC)c(C(=O)/C=C/c2ccccc2C(F)(F)F)c1`?
aSyn UTR act: -198*

Results for CCOC(=O)c1ccc(N/C=C/C(=O)c2ccco2)cc1 ?
aSyn UTR act: -85*

What do the screens show for `COc1ccc(-n2ncc3c(NCc4ccccn4)ncnc32)cc1`?
aSyn UTR act: -128*

What do the screens show for `CCC(C)(C)c1ccc2c(c1)C(=O)c1ccccc1C2=O`?
aSyn UTR act: -71*

Results for O=C(/C=C/c1ccco1)NC(=S)Nc1ccc(N2CCCC2)cc1 ?
aSyn UTR act: -70*

Results for Cc1ccc(NC(=O)C(=O)NCCCN2CCCC2=O)cc1 ?
aSyn UTR act: -71*

Results for CN(C)S(=O)(=O)c1ccc(C(=O)Nc2nc3ccccc3[nH]2)cc1 ?
aSyn UTR act: -109*

How did COC(=O)c1cccc(NC(=O)/C=C/c2ccc3c(c2)OCO3)c1 do in these assays?
aSyn UTR act: 102

What do the screens show for `COc1ccc(Nc2nc(N)nc(CSC(=S)N3CCCCC3)n2)cc1`?
aSyn UTR act: -62*

How did Cc1ccc(-n2c(C)cc(C(=O)CSc3nncs3)c2C)cc1 do in these assays?
aSyn UTR act: -172*

How did O=C(Nc1ccccn1)c1ccc(Br)c(S(=O)(=O)N2CCCC2)c1 do in these assays?
aSyn UTR act: -65*

What do the screens show for `Fc1cc(F)c2nc(N3CCCC3)sc2c1`?
aSyn UTR act: -93*

What do the screens show for `O=C(CCc1ccccc1)Nc1ccc(NC(=O)c2ccco2)nc1`?
aSyn UTR act: -71*

Results for CCOc1cc(/C=C2\COc3ccccc3C2=O)cc(Br)c1OCC(=O)N(C)C ?
aSyn UTR act: -121*

Results for CCCN1CCN(CCCNC(=O)c2ccc3nc(N4CCC(C)CC4)sc3c2)CC1 ?
aSyn UTR act: -169*

How did COc1ccc(NC(=S)Nc2cccc3cnccc23)cc1 do in these assays?
aSyn UTR act: -72*

How did O=C(NCCOc1ccccc1Cl)c1cc(F)c(F)cc1Cl do in these assays?
aSyn UTR act: -123*

What do the screens show for `C#CC[N+](C)(C)CCCCCCCCC`?
aSyn UTR act: 65

How did COc1ccc(/C=N/NC(=O)c2cnccn2)cc1O do in these assays?
aSyn UTR act: -63*

How did COc1ccc(C2=NN(CN3C(=O)C(=O)c4ccccc43)C(c3ccc(C)cc3)C2)cc1 (stereo not given) do in these assays?
aSyn UTR act: -116*

How did CCOC(=O)c1c(C)[nH]c(C(=O)CN2C(=O)NC3(CCCC3)C2=O)c1C do in these assays?
aSyn UTR act: -67*

What do the screens show for `CC1CN(S(=O)(=O)c2ccc(C(=O)NCCCn3ccnc3)cc2)CC(C)O1` (stereo not given)?
aSyn UTR act: 105

Results for NC(=O)c1c(NC(=O)c2cnccn2)sc2c1CCCC2 ?
aSyn UTR act: -217*

How did O=C(Nc1nc(-c2ccc(-c3ccccc3)cc2)cs1)C1CCCO1 (stereo not given) do in these assays?
aSyn UTR act: -65*

What do the screens show for `O=C(CN1CCN(Cc2ccccc2)CC1)N/N=C\C=C/c1ccco1`?
aSyn UTR act: -71*

What do the screens show for `CCN(CC)S(=O)(=O)c1cccc(C(=O)N[C@H](C(=O)Nc2nc3ccc(F)cc3s2)C(C)C)c1`?
aSyn UTR act: -83*

How did CCOC(=O)c1nn(-c2ccc(C)c(C)c2)cc1O do in these assays?
aSyn UTR act: -141*

What do the screens show for `COc1ccc(C(=O)/C=C/Nc2ccc([N+](=O)[O-])cc2)cc1`?
aSyn UTR act: -106*

How did O=C(Nc1ccc(Br)cc1)N1CCc2ccccc2C1 do in these assays?
aSyn UTR act: -161*

How did O=C(CCl)NC(Cc1ccccc1)c1ccccc1 (stereo not given) do in these assays?
aSyn UTR act: 60

What do the screens show for `COc1ccc(CNC(=S)Nc2ccc(F)c(Cl)c2)cc1`?
aSyn UTR act: -109*

Results for CCOc1ccc(-c2cc(CCCC(=O)NCc3ccco3)no2)cc1 ?
aSyn UTR act: 73

Results for COc1ccc2nc3sc(C(=O)NCCN4CCc5ccccc5C4)cc3cc2c1 ?
aSyn UTR act: -69*

What do the screens show for `O=C(Nc1ccc2oc(-c3cccnc3)nc2c1)c1ccc(Br)o1`?
aSyn UTR act: -113*

How did O=C(Nc1ccncc1)c1cc2ccccc2cc1O do in these assays?
aSyn UTR act: -79*

Results for COc1ccc(-c2csc(Nc3ccc(C)cn3)n2)cc1OC ?
aSyn UTR act: -120*

What do the screens show for `CCN1/C(=C\C(=S)Nc2ccccc2)Sc2ccccc21`?
aSyn UTR act: -144*

How did Cc1cccc(-c2nnc(SCC(=O)N3CCCC3)o2)c1 do in these assays?
aSyn UTR act: -83*

What do the screens show for `COc1ccc(C(=O)Cc2ccc(OC)c(OC)c2)cc1`?
aSyn UTR act: -109*

How did COc1ccc2nc(-n3c(C)ccc3C)sc2c1 do in these assays?
aSyn UTR act: -62*

Results for O=Cc1ccccc1OCc1ccc2c(c1)OCO2 ?
aSyn UTR act: -258*

How did O=C(Cc1cccs1)Nc1ccc(N2CCOCC2)cc1 do in these assays?
aSyn UTR act: -97*

How did CSc1nc2ccc(NC(=O)c3ccco3)cc2s1 do in these assays?
aSyn UTR act: -134*

Results for S=C(c1ccc(-c2ccc(Cl)cc2Cl)o1)N1CCCCC1 ?
aSyn UTR act: -208*

How did COC(c1ccccc1)c1nnc(CCC(=O)N(C)CCOc2ccccc2)o1 (stereo not given) do in these assays?
aSyn UTR act: -83*

How did COc1ccc(-c2csc(Nc3ccccn3)n2)cc1OC do in these assays?
aSyn UTR act: -170*

What do the screens show for `CCc1ccc(NC(=S)Nc2cccc(OC)c2)cc1`?
aSyn UTR act: -109*

What do the screens show for `Cc1ccc(SCC(=O)Nc2ccc(N3CCN(C)CC3)c(F)c2)cc1`?
aSyn UTR act: -82*

Results for Cc1cc(NC(=O)c2cccc(Br)c2)n[nH]1 ?
aSyn UTR act: -141*

What do the screens show for `Cc1ccc(C(=O)O/N=C(\N)Cc2cccs2)c(Cl)c1`?
aSyn UTR act: -73*

How did O=Nc1c(-c2c(O)[nH]c3cc(Br)ccc23)[nH]c2ccccc12 do in these assays?
aSyn UTR act: 77

What do the screens show for `O=c1oc2cc(OCc3ccc([N+](=O)[O-])cc3)ccc2c2c1CCCC2`?
aSyn UTR act: -65*

What do the screens show for `Cc1ccc2nc(NC(=O)C3CCN(S(=O)(=O)c4cnc[nH]4)CC3)sc2c1`?
aSyn UTR act: -78*

What do the screens show for `Cc1ccc2c(COC(=O)c3ccc(NC(=O)CC#N)cc3)cc(=O)oc2c1C`?
aSyn UTR act: -69*

How did CS(=O)(=O)c1ccc(C(=O)Nc2ccc(-c3nc4ccccc4[nH]3)cc2)cc1 do in these assays?
aSyn UTR act: -67*

Results for CC(=O)c1ccc(N2Cc3ccccc3/C2=N\C(=O)Nc2ccccc2)cc1 ?
aSyn UTR act: -98*

Results for CCc1nc(SCc2ccc(OC)cc2)n[nH]1 ?
aSyn UTR act: -82*

Results for CSc1nc(/C=C2\C=Nc3ccccc32)c(O)n1C ?
aSyn UTR act: -152*

What do the screens show for `Cc1ccc2c(C)c(C(=O)Nc3cccnc3)oc2c1`?
aSyn UTR act: -201*

Results for COc1ccc(C)cc1NS(=O)(=O)c1ccc(-c2cnc(C3CC3)o2)cc1 ?
aSyn UTR act: 102

Screening results: PubChem BioAssay, Broad Institute
